# PKM2 inh: inhibitors of human pyruvate kinase M2; P14618; 0.058% of 260,000 active; purified PKM2, ATP generation, Kinase-Glo luminescence; Potency, µM (titrated, usually from 57.5 µM), hits mostly inhibitors; active = well fitted inhibition curve with a large enough effect; also: nearly all actives have a fitted effect of over 60% in size
# Target sequence (P14618 whole entry, looked up): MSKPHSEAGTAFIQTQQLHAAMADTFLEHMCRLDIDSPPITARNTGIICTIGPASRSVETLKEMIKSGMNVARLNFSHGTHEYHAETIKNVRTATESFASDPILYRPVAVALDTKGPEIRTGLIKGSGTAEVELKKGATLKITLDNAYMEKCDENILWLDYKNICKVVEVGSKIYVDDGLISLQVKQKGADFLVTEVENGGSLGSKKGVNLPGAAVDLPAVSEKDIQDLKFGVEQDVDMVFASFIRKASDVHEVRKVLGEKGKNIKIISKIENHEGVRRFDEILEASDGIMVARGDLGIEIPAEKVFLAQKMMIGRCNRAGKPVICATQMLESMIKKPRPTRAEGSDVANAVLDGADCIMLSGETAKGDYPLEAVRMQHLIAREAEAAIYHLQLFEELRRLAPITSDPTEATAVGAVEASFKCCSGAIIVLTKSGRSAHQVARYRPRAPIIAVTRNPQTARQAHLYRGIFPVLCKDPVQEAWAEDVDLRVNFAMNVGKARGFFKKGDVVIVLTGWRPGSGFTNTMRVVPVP
#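 Coupled luciferase luminescence (Kinase-Glo) detects ATP generated from 0.1 mM ADP and 0.5 mM PEP in imidazole buffer pH 7.2 with KCl, MgCl2; 1 h at room temperature. Enzyme at intermediate activity; normalized to uninhibited and no-enzyme controls.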
# Hits are given with their value; n = inactive. The entries come from a sample that favours hits as a whole.
SMILES,PKM2 inh
Cc1ccc(CCNS(=O)(=O)c2cc3c(cc2C)NC(=O)CO3)cc1,n
CCN(CC)c1ccc(/C=C2\SC(=O)N(C(C)C)C2=O)o1,n
CC(=O)c1sc(NC(=O)c2ccc(Cn3cc(Br)cn3)o2)nc1C,n
CC1=NN(c2ccc([N+](=O)[O-])cc2)C(=O)/C1=C\N(C)C,16µM
COc1cccc(NC(=O)CCN2C(=O)c3ccc([N+](=O)[O-])cc3C2=O)c1,n
Cc1ccc(NC(=O)c2cc(-c3ccc(C)o3)nc3ccccc23)cc1,n
COc1ccc(S(=O)(=O)/N=C2/C=CC(=O)C(C)=C2C)cc1,n
O=c1[nH]c(C(F)(F)F)nc2ccccc12,n
Cc1nnc(SCC(=O)Nc2nccs2)o1,n
COc1ccc(CN2CCN(C(=O)CC(C)C)CC2)cc1,n
COc1cccc(NC(=O)CSc2ccc(-c3sc(C)nc3C)nn2)c1,n
COc1cccc(C(=O)C(C#N)=C(SC)SC)c1,n
COCCn1c(=O)[nH]c2cc(C(=O)N3CCN(c4cccc(C)c4C)CC3)ccc2c1=O,n
COc1ccc(-c2cc(=O)[nH][nH]2)cc1,n
CC(=O)Oc1ccc(C(=O)Nc2cccc(C(=O)c3cccc(NC(=O)c4ccc(OC(C)=O)cc4)c3)c2)cc1,n
O=C(Oc1ccc2ccc(O)cc2c1)c1ccccc1Cl,n
CCOC(=O)c1c(-c2ccc(C)o2)csc1NC(=O)COC(=O)c1cccs1,n
COc1ccc(S(=O)(=O)c2nnn(-c3cccc(Cl)c3)c2N)cc1,n
Cc1cc(NC(=O)CSc2nc3c(C)cccc3cc2C#N)no1,n
CC(C)(C)CN1CCNC(=O)C1CC(=O)NCCc1ccccc1F (stereo not given),n
N/C(CS(=O)(=O)c1ccccn1)=N\OC(=O)c1ccccc1Cl,n
COc1ccc(NC(=O)c2[nH]c(C)c(C(C)=O)c2C)cc1,n
COc1ccccc1NS(=O)(=O)c1cc(C(=O)NCCC(C)C)ccc1F,n
O=C(COC(=O)c1ccc(NS(=O)(=O)c2ccc3c(c2)OCCO3)cc1)NC1CC1,n
CCOC(=O)c1cnc(SCC(=O)c2ccc3c(c2)OCCO3)nc1N,n
SMILES,PKM2 inh
O=C(O)c1ccc(NC(=S)NC(=O)c2ccc(-c3ccccc3)cc2)cc1,n
O=C(CCc1nnc(CCc2ccccc2)o1)N1CCCC1c1nccs1 (stereo not given),n
O=S(=O)(Nc1ccc(Cl)cc1)c1ccc2c(c1)CCO2,n
COc1ccc(S(=O)(=O)N(CC(=O)NC2CC2)c2ccc(C)cc2)cc1,n
Cc1nc2sccn2c(=O)c1S(=O)(=O)Nc1cccc(Cl)c1C,n
CC(C)C(NC(=O)c1ccc(C(C)(C)C)cc1)C(=O)Nc1cccc(S(N)(=O)=O)c1 (stereo not given),n
CCOc1ccc2nc(/N=C/c3c(C)[nH]n(-c4ccc(C)cc4)c3=O)sc2c1,12.6µM
CCC1Oc2ccc(C)cc2N(CC(=O)N(Cc2ccc(C)o2)C2CCCC2)C1=O (stereo not given),n
O=C(Nc1ccc2c(c1)OCCO2)c1ccccn1,14.1µM
COc1ccc(S(=O)(=O)NCC2CCCN(C(=O)c3ccccc3)C2)cc1 (stereo not given),n
C/C(=C\c1ccc(C)o1)C(=O)c1c(C)cc(C)[nH]c1=O,n
O=C(Nc1ccc(N2CCCCC2)cc1)c1ccccn1,15.8µM
CCOc1cc(NC(=O)c2cccs2)c(OCC)cc1NC(=O)c1cccnc1,n
CNc1nc(-c2ccccc2)[n+](-c2ccc(C)cc2)s1,10µM
Cc1cc(C)n2ncc(S(=O)(=O)c3ccccc3)c2n1,n
Cn1ncc([N+](=O)[O-])c1C(=O)Nc1ccc(-c2ccccc2)cc1,n
CCN(Cc1ccncc1)S(=O)(=O)c1ccc(C(C)=O)cc1,n
CC(=O)Nc1nnc(-c2ccccn2)o1,n
Cc1ccc(N2C(=O)CC(C)(C)CC2=O)cc1Cl,n
CC(=O)N1CC(=O)N=C1SCC(=O)Nc1nc(C)c(-c2ccccc2)s1,n
COc1ccc(CN(C(=O)/C=C/c2ccco2)C2CCS(=O)(=O)C2)cc1 (stereo not given),n
Cc1ccc(-c2csc(NC(=O)/C=C/c3ccco3)c2C(=O)O)cc1,n
CC(=O)c1c(C)oc2ccc(N(C(C)=O)S(=O)(=O)c3cccc4cccnc34)cc12,n
CNc1ccccc1-c1nc2ccccc2n(C)c1=O,n
Cc1cc2nnc(SCC(=O)Nc3ccc(Cl)cc3)n2c(N)n1,n
SMILES,PKM2 inh
O=S(=O)(c1ccc(F)cc1F)N1CCCN(c2ccc(C(F)(F)F)cn2)CC1,n
COc1ccccc1C(CCN(Cc1ccccc1)C(C)=O)c1ccco1 (stereo not given),n
Cc1nc2ccc(S(=O)(=O)NCC(=O)N(C)Cc3ccco3)cc2s1,n
O=CN/C=C/c1cc(O)ccc1O,10µM
Cn1c(NCc2c[nH]c3ccccc23)nc2ccccc21,n
COc1ccc2cc(/C(C)=N/NC(=O)C3CC3)ccc2c1,n
O=C(COc1ccc(Cl)cc1Cl)Nc1ccccn1,14µM
O=C(Nc1nnc(SCc2ccc(Cl)cc2)s1)C1CC(=O)N(Cc2ccccc2)C1 (stereo not given),n
Cc1ccc(-c2cc(C(=O)Nc3ccccn3)c3ccccc3n2)o1,n
CCOC(=O)/C=C/C(=O)OCC(=O)Nc1ccc([N+](=O)[O-])cc1,n
CCNS(=O)(=O)c1ccc(NC(=O)c2ccc(Cn3cc(Br)cn3)o2)cc1,n
COc1ccc(-c2ccc(SC)nn2)cc1,10µM
CC(=O)c1ccn(S(=O)(=O)c2ccccc2)c1,n
COc1cc(NC(=S)N2CCN(S(=O)(=O)c3ccc(C)cc3)CC2)cc(OC)c1,n
Cc1ccc(Nc2cc(C)c3c(O)cccc3n2)cc1C,n
COc1ccc(S(=O)(=O)c2cnc3ccccc3n2)cc1,n
COc1ccc(C(=O)O/N=C(/C)c2cccs2)cc1,14µM
COc1ccc(C2=CC(=O)C=CC2=O)cc1,17.8µM
COc1cccc(CNC(=O)CCC2CCCN(C(=O)c3ccc(OC)o3)C2)c1 (stereo not given),n
Cc1nc(-c2ccc(S(=O)(=O)NCc3ccccn3)s2)cs1,n
O=C(COc1ccccc1F)Nc1ccc(S(=O)(=O)Nc2nccs2)cc1,n
Cn1c(=O)c(Nc2ccc(O)cc2)c2c3c(cccc31)C(=O)c1ccccc1-2,n
COc1ccc(-n2c(=O)c3c4c(sc3n(CC(N)=O)c2=O)CCCCC4)cc1,n
CN(C)c1ccc(N=Nc2nc3ccccc3n2C)cc1,15.8µM
COc1cc([N+](=O)[O-])cc2sc(NC(C)=O)nc12,n
SMILES,PKM2 inh
Cc1nc(N=Nc2ccc(O)cc2)n[nH]1,13µM
Cc1ccc(C(=O)O/N=C(\N)c2ccccc2)c(Cl)c1,18µM
O=C(CN1CCN(c2ccc(O)cc2)CC1)Nc1ccc2c(c1)OCCO2,n
Cc1cc(Br)ccc1OCCn1ccnc1,n
Cc1nn(-c2nc3ccccc3[nH]2)c(=O)c2ccccc12,15.8µM
CN1CCC(N(CCc2ccccc2)C(=O)CCC(=O)O)CC1,n
CNC(=S)N1CCN(S(=O)(=O)c2ccc3ccccc3c2)CC1,n
COc1ccc(-c2cc3c(nn2)-c2ccccc2C3=O)cc1,15.8µM
